Data on 15 molecules can be found in ChEMBL document CHEMBL1961873, “Compounds: GSK PKIS; Assays: Nanosyn kinase panel” (2012).

For assay [1], the target named is T1, Serine/threonine-protein kinase TBK1 (Homo sapiens) (UniProt Q9UHD2).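 Further: values are mean inhibition of TBK1, screened as part of the GSK published kinase inhibitor set.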
T1 sequence (whole entry): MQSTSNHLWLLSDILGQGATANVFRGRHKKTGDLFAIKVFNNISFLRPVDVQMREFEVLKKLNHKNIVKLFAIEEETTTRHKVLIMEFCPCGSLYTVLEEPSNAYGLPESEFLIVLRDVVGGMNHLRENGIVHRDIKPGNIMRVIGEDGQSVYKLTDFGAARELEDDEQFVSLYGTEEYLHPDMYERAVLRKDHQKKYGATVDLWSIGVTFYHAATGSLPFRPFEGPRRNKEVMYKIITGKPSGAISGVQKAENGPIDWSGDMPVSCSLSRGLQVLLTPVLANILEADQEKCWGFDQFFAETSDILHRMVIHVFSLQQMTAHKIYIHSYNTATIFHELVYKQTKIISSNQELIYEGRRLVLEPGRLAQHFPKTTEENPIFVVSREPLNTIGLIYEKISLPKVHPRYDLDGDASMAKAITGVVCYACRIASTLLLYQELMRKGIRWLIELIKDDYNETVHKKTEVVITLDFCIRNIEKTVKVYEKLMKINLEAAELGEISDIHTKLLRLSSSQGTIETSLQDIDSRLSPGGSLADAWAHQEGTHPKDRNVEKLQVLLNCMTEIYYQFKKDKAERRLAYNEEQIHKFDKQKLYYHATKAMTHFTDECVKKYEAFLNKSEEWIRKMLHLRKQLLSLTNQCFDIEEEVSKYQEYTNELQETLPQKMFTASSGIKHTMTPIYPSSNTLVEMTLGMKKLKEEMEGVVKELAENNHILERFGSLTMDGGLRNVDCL
As to conditions: at 1 µM.

Assay [2] deals with T2, Testis-specific serine/threonine-protein kinase 1 (Homo sapiens) (UniProt Q9BXA7).
T2 sequence (whole entry): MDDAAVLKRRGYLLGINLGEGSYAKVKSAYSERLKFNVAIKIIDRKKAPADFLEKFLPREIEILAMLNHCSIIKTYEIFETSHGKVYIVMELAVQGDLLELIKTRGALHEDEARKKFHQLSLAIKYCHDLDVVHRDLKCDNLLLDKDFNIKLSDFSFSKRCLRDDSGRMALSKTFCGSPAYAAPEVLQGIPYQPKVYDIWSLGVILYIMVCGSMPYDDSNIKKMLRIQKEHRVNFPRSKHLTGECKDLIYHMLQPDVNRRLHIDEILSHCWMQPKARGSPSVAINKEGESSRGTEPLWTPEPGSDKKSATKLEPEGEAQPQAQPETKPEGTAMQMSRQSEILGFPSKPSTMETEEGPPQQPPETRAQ
As to conditions: at 0.1 µM.

Assay [3] deals with T2, Testis-specific serine/threonine-protein kinase 1 (Homo sapiens). As to conditions: at 1 µM.
Assay [4] deals with T3, Testis-specific serine/threonine-protein kinase 2 (Homo sapiens) (UniProt Q96PF2).
T3 sequence (whole entry): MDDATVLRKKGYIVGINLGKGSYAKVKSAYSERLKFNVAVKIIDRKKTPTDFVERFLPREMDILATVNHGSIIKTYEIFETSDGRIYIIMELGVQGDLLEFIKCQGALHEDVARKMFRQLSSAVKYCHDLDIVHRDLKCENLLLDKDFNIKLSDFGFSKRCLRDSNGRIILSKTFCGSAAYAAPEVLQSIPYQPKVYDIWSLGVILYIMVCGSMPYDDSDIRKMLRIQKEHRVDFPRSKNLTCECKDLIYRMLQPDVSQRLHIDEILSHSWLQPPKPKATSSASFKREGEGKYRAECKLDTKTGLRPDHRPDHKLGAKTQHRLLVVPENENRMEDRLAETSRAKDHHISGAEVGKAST
The settings on record: at 0.1 µM.

Assay [5] deals with T3, Testis-specific serine/threonine-protein kinase 2 (Homo sapiens). The settings on record: at 1 µM.
The target in assay [6] is Casein kinase I isoform alpha (Homo sapiens) (UniProt P48729). As to conditions: at 0.1 µM.
Chain of Casein kinase I isoform alpha (Homo sapiens) (P48729 2-337 limits assumed): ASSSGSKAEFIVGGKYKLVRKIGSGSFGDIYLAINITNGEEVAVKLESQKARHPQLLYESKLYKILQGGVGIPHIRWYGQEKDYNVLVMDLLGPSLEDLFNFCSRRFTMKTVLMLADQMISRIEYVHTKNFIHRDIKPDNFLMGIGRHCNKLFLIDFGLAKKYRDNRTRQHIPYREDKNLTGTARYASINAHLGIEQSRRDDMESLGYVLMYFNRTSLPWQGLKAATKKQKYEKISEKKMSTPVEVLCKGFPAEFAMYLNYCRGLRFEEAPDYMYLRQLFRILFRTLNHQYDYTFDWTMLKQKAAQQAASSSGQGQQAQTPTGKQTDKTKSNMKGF
The target is the same in assay [7]. The settings on record: at 1 µM.
Assay [8] has as its target Casein kinase I isoform gamma-1 (Homo sapiens) (UniProt Q9HCP0). The settings on record: at 0.1 µM.
The target is the same in assay [9]. As to conditions: at 1 µM.
In assay [10] the target is Casein kinase I isoform gamma-2 (Homo sapiens) (UniProt P78368). The settings on record: at 0.1 µM.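 Further: values are mean inhibition figures reported as part of the GSK PKIS dataset.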
Chain of Casein kinase I isoform gamma-2 (Homo sapiens) (P78368 whole entry, looked up, canonical isoform): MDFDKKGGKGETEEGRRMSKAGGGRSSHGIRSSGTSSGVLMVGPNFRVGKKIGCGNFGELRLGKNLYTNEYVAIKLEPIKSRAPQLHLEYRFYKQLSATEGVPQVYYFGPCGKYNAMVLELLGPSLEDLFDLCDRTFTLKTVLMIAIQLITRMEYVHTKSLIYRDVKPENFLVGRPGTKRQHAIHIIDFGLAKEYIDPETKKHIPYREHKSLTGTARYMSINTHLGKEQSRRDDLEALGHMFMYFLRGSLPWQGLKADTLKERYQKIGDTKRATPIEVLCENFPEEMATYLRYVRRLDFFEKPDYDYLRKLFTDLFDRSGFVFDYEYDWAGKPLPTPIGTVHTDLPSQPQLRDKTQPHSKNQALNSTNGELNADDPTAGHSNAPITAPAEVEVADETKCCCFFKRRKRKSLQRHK

The structures appear in SMILES notation. Values joined by “and” are separate entries in the source; they are usually repeats but may differ in a detail not shown here. Equal values may be shown once.

Chain of Casein kinase I isoform gamma-1 (Homo sapiens) (Q9HCP0 whole entry, looked up, canonical isoform): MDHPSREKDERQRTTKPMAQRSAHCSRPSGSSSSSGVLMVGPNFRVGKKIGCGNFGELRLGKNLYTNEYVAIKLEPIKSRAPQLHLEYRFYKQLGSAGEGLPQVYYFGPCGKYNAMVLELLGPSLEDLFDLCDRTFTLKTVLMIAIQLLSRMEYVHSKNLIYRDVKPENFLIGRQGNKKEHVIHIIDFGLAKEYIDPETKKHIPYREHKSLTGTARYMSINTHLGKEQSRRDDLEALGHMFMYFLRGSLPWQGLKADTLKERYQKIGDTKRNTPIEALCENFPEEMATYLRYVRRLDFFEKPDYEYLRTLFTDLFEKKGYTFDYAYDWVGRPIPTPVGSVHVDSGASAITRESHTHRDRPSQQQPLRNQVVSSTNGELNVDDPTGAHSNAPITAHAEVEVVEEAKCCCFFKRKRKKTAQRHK

As for `Nc1nonc1-c1nc2cnccc2n1C1CC1`, the inhibition was 15.3% and 9% in assay [1]; 3.32% and 4.38% in [2]; 14.5% and 17.5% in [3]; 1.12% and 1.1% in [4]; -1.21% and 1.4% in assay [5]; 6.95% and 4.09% in assay [6]. In addition, the inhibition is 6.23% and 9.54% in [7]; 3.2% and -1.18% in assay [8]; 3.96% and -0.27% in assay [9]; 1.76% and -1.82% in assay [10].

On to `NS(=O)(=O)c1cccc(N/C=C2\C(=O)Nc3ccccc32)c1`, for which the inhibition in assay [1] is 14.4%; in assay [2] it was 4.45%; in [3], 4.78%; in assay [4] it was 1.7%; in assay [5], 1.39%; in assay [6], 8.16%. The inhibition in assay [7] is 21.6%; in assay [8] it was 4.71%; in assay [9] it was 10.6%; in assay [10], 3.71%.

For the molecule `CCn1c(-c2nonc2N)nc2cncc(C(=O)NCCNC)c21`, the inhibition in assay [1] was 9.32%; in [2] it was 7.08%; in assay [3], 32.1%; in assay [4], 2.36%; in assay [5], 1.74%; in assay [6] it was 4.37%. Besides, the inhibition in assay [7] is 4.77%; in assay [8] it was 4.39%; in assay [9], 5.89%; in assay [10], 3.81%.

For `NS(=O)(=O)c1ccc(N/N=C2\C(=O)Nc3ccc(C(=O)NCc4ccncc4)cc32)cc1`, the inhibition in assay [1] came out at 44%; in [2] it was 5.34%; in [3], 20.7%; in [4], 2.55%; in [5] it was 2.67%; in assay [6] it was 1.19%. In addition, the inhibition in assay [7] was 2.77%; in [8], 2.33%; in assay [9], 4.19%; in assay [10], 1.94%.

Turning to `CN1CCC(C(=O)Nc2n[nH]c3nc(-c4ccc(O)cc4)c(Br)cc23)CC1`, the inhibition in assay [1] was 6.1% and 2.08%; in [2], 5.11% and 0.23%; in [3], 7.56% and 2.61%; in assay [4], 3.45% and 1.03%; in assay [5], 5.78% and 1.94%; in assay [6], 2.56% and 1.97%. For the same molecule, the inhibition in assay [7] is 5.54% and 3%; in assay [8] it was 0.95% and 1.75%; in assay [9], 4.18% and 2.3%; in assay [10] it was 1.05% and 1.85%.

Regarding `COc1cc(N2CCN(C(C)C)CC2)ccc1Nc1nc(Nc2cccc(F)c2C(=O)O)c2cc[nH]c2n1`, the inhibition was found to be 6.19% in [1]; 21.1% in assay [2]; 70.9% in assay [3]; 9.88% in assay [4]; 49.2% in assay [5]; 6.82% in assay [6]. For the same molecule, the inhibition in [7] amounted to 7.9%; in assay [8], 3.56%; in [9] it was 5.73%; in assay [10], 2.68%.

For the molecule `COC(=O)Nc1nc2cc(Oc3ccc(NC(=O)Nc4ccccc4)cc3)ccc2[nH]1`, the inhibition in assay [1] was 2.25%; in assay [2], 3.86%; in [3], 4.03%; in assay [4], 2.21%; in assay [5], 4.11%; in assay [6], 0.93%. Besides, the inhibition was determined as 2.7% in assay [7], 2.12% in [8], 2.12% in assay [9] and 2.17% in [10].

On to `CCS(=O)(=O)c1ccc(OC)c(Nc2ncc(-c3cccc(F)c3)o2)c1`, for which the inhibition in assay [1] is 11.5%; in [2] it was 6.42%; in assay [3], 5.86%; in assay [4] it was 3.41%; in assay [5], 3.46%; in assay [6], 5.47%. Further, the inhibition in [7] was 7.11%; in assay [8], 4.64%; in [9], 5.04%; in assay [10], 3.91%.

On to `Cc1ccc(-c2cc3c(NC(=O)C4CC4)ncnc3o2)cc1`, for which the inhibition was found to be 10.1% in [1]; 3.8% in assay [2]; 4.18% in [3]; 1.75% in [4]; 0.28% in assay [5]; 4.85% in [6]. In addition, the inhibition in assay [7] amounted to 5.25%; in assay [8] it was 3.74%; in assay [9] it was 4.78%; in [10] it was 2.32%.

Take `COc1c(C(N)=O)cc(-c2ccc(Cl)cc2)cc1-c1ccc(S(N)(=O)=O)cc1`: the inhibition in assay [1] stood at 3.5%; in assay [2], 4.67%; in [3], 5.11%; in assay [4] it was 2.57%; in assay [5] it was 2.89%; in assay [6] it was 5.95%. For the same molecule, the inhibition came to 12.6% in [7], 4.33% in assay [8], 6.12% in [9] and 4.61% in [10].

As to `CCOc1ccc2c(-c3ccnc(Nc4cc(OC)cc(C(F)(F)F)c4)n3)cnn2n1`, the inhibition in assay [1] was 37%; in assay [2], 0.8%; in assay [3], 0.89%; in assay [4] it was 0.22%; in [5], -0.73%; in [6] it was 2.19%. In addition, the inhibition in assay [7] is 3.91%; in assay [8], -0.62%; in assay [9], 1.33%; in assay [10] it was -0.22%.

In the case of `Cc1nnc(-c2cccc(-c3ccc(C(=O)NCC4CC4)cc3)c2)o1`, the inhibition is 6.92% in [1]; 4.11% in assay [2]; 5.87% in assay [3]; 2.89% in assay [4]; 3.75% in [5]; 1.99% in assay [6]. The inhibition in assay [7] was found to be 5.86%; in assay [8] it was 4.47%; in assay [9], 4.29%; in [10] it was 2.71%.

For `N#Cc1cccc(Nc2ncc(-c3ccccc3)o2)c1`, the inhibition turned out to be 3.86% in assay [1]; 3.9% in [2]; 5.55% in assay [3]; 2.41% in assay [4]; 4.88% in assay [5]; 1.55% in [6]. For the same molecule, the inhibition in assay [7] amounted to 0.38%; in assay [8] it was 1.61%; in assay [9], 3.03%; in [10], 1.82%.

For `NC(=O)c1ccc2c(-c3ccnc(NCCCO)n3)c(-c3ccc(F)cc3)nn2c1`, the inhibition in [1] is 4.69%; in assay [2], 3.95%; in assay [3], 3.68%; in [4], 2.67%; in assay [5] it was 2.23%; in assay [6] it was 25.3%. The inhibition is 67.6% in assay [7], 7.1% in [8], 19.8% in assay [9] and 5.87% in assay [10].

Consider `CCN1CCC(C(=O)Nc2n[nH]c3nnc(-c4cccc(F)c4F)cc23)CC1`, for which the inhibition in assay [1] was 0.85%; in [2], -0.97%; in [3], -0.75%; in [4], 0.04%; in [5], 0.43%; in [6], -1.81%. Further, the inhibition in [7] was -0.5%; in [8] it was 1.73%; in assay [9], -0.13%; in [10] it was -0.42%.
